L3MBTL1 inh: blocks human L3MBTL1; hit rate 0.66% among 230,000; AlphaScreen L3MBTL1–H3K9me1 peptide binding; AID 485360; Q9Y468; Potency, µM (series often up to 57.1 µM), for inactives: top-dose activity, negative = inhibition, usual class: inhibitors; note: potency is the fitted concentration of half-maximal effect; % is set by controls: 0 for no effect and ±100 for the full control effect; nearly all actives have a fitted effect of over 60% in size
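AlphaScreen assay: L3MBTL1 (50 nM final) was preincubated 30 min at room temperature with biotinylated H3(1-15)K9me1 peptide (75 nM final), then 30 min with library compounds; streptavidin donor and nickel chelate acceptor beads (10 ug/mL final) added, 30 min dark.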
BAZ2B block: inhibitors of human BAZ2B bromodomain; AlphaScreen BAZ2B-H3K14Ac peptide displacement; Potency, µM (top dose mostly 114 µM), inactives show at the top dose activity change, negative = inhibition, hits mostly inhibitors; hit rate 4.4% among 360,000; note: potency is the fitted concentration of half-maximal effect; % is set by controls: 0 for no effect and ±100 for the full control effect; nearly all actives have a fitted effect of over 60% in size
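Multi-concentration screen (max 110 uM) measuring displacement of acetylated histone H3 peptide from BAZ2B by AlphaScreen, using 50 nM protein, 50 nM peptide and 10 ug/mL streptavidin donor plus Ni-chelate acceptor beads.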
G9a inh: blocks human histone lysine methyltransferase G9a; G9a H3K9 monomethylation, AlphaScreen, 2 h; Potency, µM (doses to about 102 µM), for inactives: top-dose activity, negative = inhibition, most hits filed as inhibitors; hit rate 8.8% among 350,000; note: potency is the fitted concentration of half-maximal effect; % is set by controls: 0 for no effect and ±100 for the full control effect; nearly all actives have a fitted effect of over 75% in size
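Enzyme 20 nM + cpd, 15 min RT; add b-H3K9 pep 500 nM / SAM 20 uM; 2 h RT; anti-H3K9me1 Ab 0.5 ug/mL + SA donor / anti-rabbit acceptor beads 20 ug/mL each, 10 min; AlphaScreen read.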
PI5P4Ka inh: inhibitors of human PI5P4K alpha | P48426 | PI5P4Kalpha enzyme, ADP-Glo luminescence, 60 min; stronger effect = lower value | hit rate 1.2% among 330,000 | AID 652105 | max response, %; active = max response of -50% or lower; inconclusive = between -30% and -50%; inactive = -30% or higher; note: value at the top dose of about 77 µM; % is set by controls: 0 for no effect and ±100 for the full control effect
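Luminescence from ADP-Glo served as readout of PI5P4Kalpha activity in a qHTS format. Reaction: enzyme, substrate, compound, ATP at 5 microM final, 60 min at RT.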
JMJD2A Tudor: inhibitors of human JMJD2A Tudor domain; O75164; Potency, µM (top dose mostly 114 µM), inactives show at the highest dose activity change, negative = inhibition, usual class: inhibitors; AlphaScreen JMJD2A-Tudor / H3K4me3 peptide binding; AID 504339; hit rate 4.4% among 390,000; note: potency is the fitted concentration of half-maximal effect; % is set by controls: 0 for no effect and ±100 for the full control effect; nearly all actives have a fitted effect of over 50% in size
HP1b binding inh: inhibitors of HP1-beta chromodomain binding to methylated histone tails; AlphaScreen HP1-beta / biotin-H3K9me3 peptide binding; Potency, µM (top dose mostly 114 µM), for the others: at the highest dose activity change, negative = inhibition, usual class: inhibitors; hit rate 0.56% among 390,000; AID 540317; P83916; note: potency is the fitted concentration of half-maximal effect; nearly all actives have a fitted effect of over 70% in size
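HP1-beta protein (50 nM final) preincubated 30 min at room temperature with biotinylated H3(1-18)K9me3 peptide (50 nM) in PBS pH 7.4, 0.01% Tween-20, then compound added for 30 min. AlphaScreen streptavidin donor/nickel chelate acceptor beads (10 ug/mL final), 30 min dark, luminescence read.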
* marks the source's active call; other numbers are inactive results; ? = inconclusive; nt = no result shown; [ ] = remark or other dose. Only some compounds are listed: those with a hit (about 11% of all), similar ones and a draw of the others. Unless noted, calls come from the whole dose curve; as a rule, active = well fitted inhibition curve with a large enough effect; inconclusive = small, poorly fitted or top-dose-only effect; inactive = no such curve, though single readings can be large or run the other way.

SMILES | L3MBTL1 inh | BAZ2B block | G9a inh | PI5P4Ka inh | JMJD2A Tudor | HP1b binding inh
CC(=O)c1cc(NC(=O)c2cccc(C(F)(F)F)c2)c(=O)oc1C | nt | -20% | 25µM* | 12 | -20%[11.4 µM] | -12%
COc1cc(OC)c2c(C)cc(=O)oc2c1C(CCN1CCN(c2ccccc2)CC1)c1ccc2c(c1)OCO2 (stereo not given) | nt | 25µM* | -5%[12.7 µM] | -1 | 28µM* | ?
COc1cc(OC)c2ccc(=O)oc2c1C(CC(=O)N1CCN(c2ccccc2)CC1)c1ccc2c(c1)OCO2 (stereo not given) | nt | 40µM* | 13%[12.7 µM] | -14 | 40µM* | -27%
CC(=O)Nc1cccc(NC(=O)c2cc(-c3cccnc3)nc3ccc(Cl)cc23)c1 | -1% | -36% | ? | 10 | -26% | 16%
O=C(Nc1cccc(N2C(=O)C3CCCCC3C2=O)c1)c1ccccc1 (stereo not given) | nt | -1% | 11% | -1 | -6% | 38%
O=C(CSc1nc2c([nH]c3ccccc32)c(=O)n1-c1cccc(C(F)(F)F)c1)N1CCc2ccccc21 | nt | 9% | 7%[59 µM] | nt | -5% | 16%[57 µM]
Cc1[nH]c2ccccc2c1C(=O)C(C)OC(=O)c1ccc(NC(=O)CC#N)cc1 (stereo not given) | -8% | -17% | -42% | -11 | -23% | 29%
COCCNc1nc(=S)[nH]c2cc(OC)c(OC)cc12 | 0% | -28% | 35µM* | 0 | ? | 40%
CC(C)(C)OC(=O)N1CCC(c2c(C(=O)N3CCN(C(=O)c4ccco4)CC3)cnn2-c2ccccc2Cl)CC1 | nt | 8%[57.1 µM] | ? | nt | -15% | 30%
O=C(CCn1cnc2ccccc2c1=O)NCc1ccccc1 | nt | ? | ? | nt | 89µM* | -12%[57 µM]
CC(/C=N/NC(=S)Nc1cccc(S(=O)(=O)N(C)C)c1)c1ccccc1 (stereo not given) | -1% | -6% | 8.9µM* | -15 | 20µM* | 13%
CCn1cnc2sc(C(=O)Oc3ccc(Br)cc3)c(C)c2c1=O | nt | -2% | -4%[59 µM] | 7 | -5%[57.1 µM] | 43%
NC1=NC2(CCCC2)N=C(Nc2ccccc2)N1 | 1% | 1% | 8% | -2 | 35µM* | -6%
Cc1cc(Cl)ccc1NNC(=O)c1c(C)noc1C | 7% | -16% | 2.8µM* | -5 | 79µM* | -7%
CCCCCCn1c(=O)[nH]c2nc3cc(N)ccc3nc2c1=O | 10% | 1% | 40µM* | ? | 12% | 59%
CN(C)NC1=CC(=[N+]2CCCC2)CC(C)(C)C1 | nt | -11% | ? | -5 | -18% | 7%
Cc1ccc(C(=O)Nc2nnc(S(=O)(=O)N(C)Cc3ccc(F)cc3)s2)cc1 | nt | -12% | -26%[59 µM] | nt | 2% | 44%
Cc1cccc(N2CCN(C(=O)c3cc(S(=O)(=O)N4CCC(C)CC4)cn3C)CC2)c1C | nt | ? | -2%[59 µM] | nt | ? | 7%[57 µM]
COc1ccc(NC(=O)c2sc(=S)[nH]c2N)cc1 | -3% | ? | ? | ? | 35µM* | -27%
CCOCCn1c(SCc2ccccc2)nc2c1c(=O)[nH]c(=O)n2C | nt | -3% | 9%[12.7 µM] | -10 | -14% | 30%
CN1CCc2c(sc3c2c(=O)n(-c2ccccc2)c2n[nH]c(=S)n32)C1 | 2% | -5% | 5µM* | nt | 40µM* | 34%
CNC(=S)N/N=C(\C)c1cccc([N+](=O)[O-])c1 | -5% | 50µM* | ? | -5 | -23% | -8%
CCCCCCCCCC(=O)O | -5% | nt | nt | -2 | -8% | 19%
COCCN(CCOC)Cc1c(O)ccc2c1O/C(=C\c1ccc(C)o1)C2=O | nt | ? | 1µM* | -25 | -25% | -31%
NC(=O)c1ccc(NC(=O)C2CC(=O)N(c3ccc4c(c3)OCCO4)C2)cc1 (stereo not given) | 9% | -6% | 6%[12.7 µM] | -5 | -11% | 6%
